The panel holds about 79,000 compounds, 15% with a hit somewhere; the sample as a whole holds those more often. Values without a mark were called inactive. Calls of active or inactive are those of the source. No stated cut-off is given here; in the data, active means growth inhibition above about 70%; inactive means the rest.
Key:
[1] = NCI Yeast Anticancer Drug Screen. Data for the rad50 strain (AID 155);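 further: 0% = growth of vehicle-only cultures of the same strain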; settings: S. cerevisiae rad50 strain growth inhibition, active compounds read high
Method in brief: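 Yeast carrying a defined DNA repair defect were exposed to test compounds, and growth was compared with vehicle-treated controls to give percent inhibition.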

[2] = NCI Yeast Anticancer Drug Screen. Data for the mec2-1 strain (AID 157); settings: S. cerevisiae mec2-1 strain, active compounds read high
Method in brief: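 Yeast mec2-1 mutant treated with compound. Readout: growth inhibition vs vehicle controls.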

[3] = NCI Yeast Anticancer Drug Screen. Data for the sgs1 mgt1 strain (AID 161);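 further: 0% = growth of cultures given vehicle only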; settings: S. cerevisiae sgs1 mgt1 strain, active compounds read high
Method in brief: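 Mutant yeast exposed to compound; growth scored against vehicle-only wells.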

[4] = NCI Yeast Anticancer Drug Screen. Data for the cln2 rad14 strain (AID 165);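 further: 0% = growth equal to vehicle treated cultures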; settings: S. cerevisiae cln2 rad14 strain, active compounds read high
Method in brief: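 cln2 rad14 yeast strain; compound exposure; growth inhibition read vs vehicle controls.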

[5] = NCI Yeast Anticancer Drug Screen. Data for the bub3 strain (AID 167); settings: S. cerevisiae bub3 mutant strain, active compounds read high
Method in brief: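 Compounds were applied to a genetically altered yeast strain carrying a cell-cycle control defect. Growth inhibition was scored against vehicle-treated controls.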

[6] = NCI Yeast Anticancer Drug Screen. Data for the mlh1 rad18 strain (AID 175); settings: S. cerevisiae mlh1 rad18 strain growth inhibition, active compounds read high
Method in brief: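 Yeast w/ defined DNA-repair lesions; compound exposure; growth vs vehicle controls → % inhibition.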

[7] = at 5.0 µM (retest, dose inferred, filed as 0.5)
[8] = at 50.0 µM (retest, dose inferred, filed as 5.0)

Row | Structure (SMILES) | growth inhibition [1, 7] [%] | growth inhibition [1, 8] | growth inhibition ([1]; at 50.0 µM) | growth inhibition [2, 7] [%] | growth inhibition [2, 8] | growth inhibition ([2]; at 50.0 µM) | growth inhibition [3, 7] [%] | growth inhibition [3, 8] | growth inhibition ([3]; at 50.0 µM) | growth inhibition [4, 7] [%] | growth inhibition [4, 8] | growth inhibition ([4]; at 50.0 µM) | growth inhibition [5, 7] [%] | growth inhibition [5, 8] | growth inhibition ([5]; at 50.0 µM) | growth inhibition [6, 7] [%] | growth inhibition [6, 8] | growth inhibition ([6]; at 50.0 µM)
1 | CN(C)C[N+](C)(C)Cc1ccc(C[N+](C)(C)C[N+](C)(C)Cc2ccc(CCl)cc2)cc1 | 0 | -2% | 83% (active) | -36 | -1% | 20.4% | -2 | -1% | 69.5% | 0 | -1% | 45% | -8 | -1% | 66.2% | -2 | -1% | 52.5%
2 | O=C1/C(=C/N2CCN(c3ccccc3)CC2)Cc2c(Cl)cccc21 | 13 | -2% | 77.3% (active) | 7 | 91% (active) | 98.2% (active) | 7 | 4% | 64.3% | 64 | 35% | 93.8% (active) | -9 | 33% | 94.3% (active) | 6 | 41% | 98.2% (active)
3 | CCCCCCC/C=C/C(=O)OC1C(OC2C(OC(CCCCCCC)CC(=O)OC(CCCCCCC)CC(=O)O)OC(C)C(O)C2O)OC(C)C(O)C1O (configuration not stated) | -18 | 70% (active) | 91.5% (active) | -37 | 57% | 81.8% (active) | -27 | 62% | 92.7% (active) | -40 | 68% | 90.1% (active) | -42 | 94% (active) | 90% (active) | -34 | 95% (active) | 89.5% (active)
4 | CCCCCCN(CCCCCC)P(=O)(N1CC1C)N1CC1C (configuration not stated) | -2 | 99% (active) | -11.6% | -5 | 99% (active) | 32.4% | -3 | 33% | 10.1% | 3 | 99% (active) | -7.75% | 7 | 99% (active) | 81.2% (active) | -2 | 99% (active) | 24.9%
5 | O=C1C=CC(=NN=C(c2ccccc2)c2ccccc2)C=C1 | -27 | -1% | 55% | -16 | -21% | 54.5% | -21 | -10% | 38.1% | -27 | -17% | 44% | -14 | -22% | 63.9% | -38 | -2% | 53%
6 | COc1ccc2nc3cc(Cl)ccc3c(Nc3ccc(S(N)(=O)=O)cc3)c2c1 | 0 | 17% | 37.5% | 0 | 9% | -11.4% | 0 | 5% | -6.05% | 9 | 3% | -8.25% | -1 | 2% | -11.4% | 1 | 2% | -6.5%
7 | N#CCc1nc(Cl)cc(Cl)n1 | 2 | 29% | 31.9% | 12 | 59% | 81.6% (active) | 2 | 24% | 19.8% | 4 | 12% | 9.7% | -4 | 2% | 5.05% | 3 | 27% | 15.9%
8 | O=c1c2cnccc2cc2c3ccccc3ccn12 | 47 | 93% (active) | 91.8% (active) | 12 | 58% | 41.5% | 9 | 64% | 6.75% | 3 | 42% | 74.8% (active) | 5 | 37% | 2.45% | 26 | 87% (active) | 64%
9 | COc1ccc(C(c2ccc(OC)c(OC)c2)C(Cl)(Cl)Cl)cc1OC | 3 | 94% (active) | 89.5% (active) | 8 | 96% (active) | 93.4% (active) | 6 | 95% (active) | 94% (active) | 8 | 94% (active) | 86% (active) | 3 | 97% (active) | 88.5% (active) | 6 | 94% (active) | 92.4% (active)

Reference: PubChem BioAssay (NCI)
